# ChEMBL document CHEMBL4888484, “Replenishing the malaria drug discovery pipeline: Screening and hit evaluation of the MMV Hit Generation Library 1 (HGL1) against asexual blood stage Plasmodium falciparum ,using a nano luciferase reporter read-out” (2022)
# The campaign covered roughly 4,800 compounds. About 420 (8.8%) showed an effect of 50% or more. The sample holds strong results, similar compounds and a random draw of the others, so the mix is not that of the screen.
# Tested on: Plasmodium falciparum
# Experiment: Confirmatory screen in NF54 nanoGlo assay, in single point, at 2uM, 72h
# Assay type: functional, Erythrocyte
# Settings: timepoint 72 hour
row,SMILES,% Inhibition [%]
1,N#Cc1ccc(N2CCN3C(=O)NCC3C2)nc1N1CCN2C(=O)NCC2C1 (configuration not stated),-12
2,O=C(Cc1cccs1)NC1CCN(c2nnc3ccc(Cl)cn23)CC1,-12
3,CC(C)CN1C(=O)CC[C@@H](C(=O)NCCCOC(C)C)[C@@H]1c1cccnc1,-13
4,O=C(Nc1ccc(N2CCn3c(nc4ccccc43)C2)cc1)c1ccc(F)cc1,9
5,Cc1cc(C)n(-c2nnc(-c3ccccc3)c(-c3ccccc3)n2)n1,2
6,COc1nc2ncnc(OC)c2nc1C#N,3
7,Cc1cccc(N2CCN(C(=O)c3ccc4c(c3)C(=O)N(c3cc(C)on3)C4=O)C[C@@H]2C)c1,-3
8,c1cncc(CN2CCN(C3CCCCCC3)CC2)c1,3
9,CN1CCC[C@H](C(=O)Nc2nc(C3CC3)cs2)C1,-12
10,O=C(O)c1cc2c(cc1C(=O)Nc1ccc(Cl)cc1)=[O+]c1ccccc1-c1ccccc1[O+]=2,-17
11,COc1cc(C)c2[nH]c3c(c(=O)c2c1)CN(CC(=O)Nc1ccc2c(c1)OCCO2)CC3,16
12,O=C(OCC(=O)N1CCN(Cc2ccccc2)CC1)c1nccc2ccccc12,1
13,Cc1cc2nc(C)c3c(n2n1)N(Cc1ccccc1Cl)CC3,-2
14,CCOc1ccc(NC(=O)c2cnc(N(Cc3ccccc3)C(C)C)nc2N)cc1,-15
15,CC(C)N1CCN(C(=O)CN2N=C(c3nc(-c4ccccc4)no3)CCC2=O)CC1,5
16,CC(C)C(=O)Nc1ccc(-c2cc(-c3ccc(NC(=O)C(C)C)cc3)nc(-c3ccncc3)n2)cc1,56
17,Cc1nc(C)c(CN2C(=O)C3CCCCC3C2=O)s1 (configuration not stated),-2
18,Cc1cc([C@H](Nc2ccccn2)c2ccccc2)c(NC(=O)c2ccccc2)s1,4
19,NC1CC(NCCc2cccc3cccnc23)c2ccccc21 (configuration not stated),43
20,CCn1cc(Br)c(=O)c(NC(=O)[C@H]2CCCOC2)c1,-7
21,O=C(NCC1CCOCC1)c1ccc2n[nH]c(=O)n2c1,-1
22,Cc1nc2ccnn2cc1C(=O)Nc1ccc(CCC(C)C)cn1,-5
23,O=C(N[C@H]1C[C@@H]2C[C@H]1CN2C(=O)c1cccc(C(F)(F)F)c1)c1ccccc1,3
24,Cc1cc(F)ccc1CS(=O)(=O)N1CCC(CN2CCOCC2)CC1,-8
25,CC(C)(NCc1ccccc1Cl)C(=O)O,4
26,CCC1Cn2c(C(=O)NC(C)Cc3ccco3)cc3cccc(c32)O1 (configuration not stated),-8

row,SMILES,% Inhibition [%]
1,CCOC(=O)c1c(CN2CCCC2)n(C)c2cc(-c3cccnc3)c(O)c(Cn3ccnc3)c12,60
2,COC[C@H](NC(=O)c1cccc(F)c1Cl)C(N)=O,-8
3,Cc1nn(Cc2ccccc2)c2c1C(c1cccc(Cl)c1Cl)c1c(C)nn(Cc3ccccc3)c1O2,9
4,COc1ccc(-c2c[n+](-c3ccc(Cl)cc3)c3n2CCCCC3)cc1,60
5,COc1ccc(C)c2sc(N(CCCn3ccnc3)C(=O)Cc3ccc(F)cc3)nc12,79
6,NC(=O)c1ccc(C(F)(F)F)n(CC(=O)N(Cc2ccc(F)cc2)C2CCCCC2)c1=O,-6
7,CC(C)c1ccc(Oc2cnn(-c3cccc(Cl)c3)c(=O)c2Nc2cccc(C(=O)NC3CC3)c2)cc1,48
8,Oc1ccc([C@@H](c2cn(-c3nc(-c4ccc(Cl)cc4)cs3)nc2-c2ccccc2)c2c(-c3ccccc3)nn(-c3nc(-c4ccc(Cl)cc4)cs3)c2O)cc1,6
9,Cc1cccc(CN(Cc2cccc(C)n2)C[C@H]2CCCCO2)n1,90
10,COc1ccc(CC(=O)NCc2nnc3n2CCC3)cc1,12
11,N#Cc1ccc(NCCc2ccc(O)cc2)cn1,-9
12,c1ccc2oc(-c3ccnc4nncn34)cc2c1,-7
13,O=C(Cc1ccc(F)cc1F)N1CCc2[nH]nc(C(=O)N3CCN(c4ccccc4)CC3)c2C1,3
14,O=C1NCCCc2nn(Cc3cc(F)ccc3Br)cc21,-12
15,COc1ccccc1CN(C(=O)c1ccc(C)cc1)c1ccc(CC(=O)NCCN2CCCCC2)cc1,39
16,CCc1nnc2ccc(S(=O)(=O)Nc3ccc(F)c(F)c3)cn12,-6
17,Cc1cc(C)cc(Nc2nc(C)cc(=O)n2CC(=O)N2CCN(c3ccc(F)cc3)CC2)c1,-1
18,CCn1nccc1C(=O)N1CC[C@H](CC(=O)NCc2ccncc2)C1,-6
19,O=C(Cn1c(=O)n(Cc2nc(-c3ccccc3)no2)c(=O)c2ccccc21)Nc1cccc(Cl)c1,5
20,CCOC(=O)N1CCN(C(=O)C2c3ccccc3C(=O)N(C3CCCCC3)C2c2ccc(OC)cc2)CC1 (configuration not stated),-4
21,Cc1nn(C)c(C)c1-c1cc(C(=O)Nc2cc(F)ccc2F)c2c(C)nn(C)c2n1,-5
22,CNc1nc(C)cc(C(=O)Nc2ccc(Cl)cc2NC(C)=O)n1,2
23,C=CCOc1ccc(Cl)c(C(=O)N[C@H]2CCS(=O)(=O)C2)n1,0
24,CC[N+](CC)(CC(=O)OC1CC2CCC1(C)C2(C)C)CC(=O)OC1CC2CCC1(C)C2(C)C (configuration not stated),83
25,CCOc1ccc(C2c3[nH]c4ccccc4c3C[C@H]3C(=O)N(C4CCN(Cc5ccccc5)CC4)CC(=O)N23)cc1OC (some centres not stated),80
26,Cn1cccc1C(=O)N1CCCN(S(C)(=O)=O)[C@H]2CCC[C@H]2C(=O)NCC1,0

row,SMILES,% Inhibition [%]
1,Cc1ccc(S(=O)(=O)Nc2ccccc2-c2nnc(-c3c(NS(=O)(=O)c4ccc(C)cc4)ccc4ccccc34)o2)cc1,-14
2,CCOc1cc2c(cc1OC)[C@@H](N)CC2=O,1
3,CN1CCN(C2(CNc3ccnc4ccccc34)CCCC2)CC1,91
4,COc1ccc(N(Cc2ccc(F)cc2)S(=O)(=O)c2ccc3nncn3c2)cc1,-13
5,Cc1cc(C(=O)NCC[C@H](C)n2nc(C)cc2C)c2c(-c3ccc(F)cc3)noc2n1,-9
6,CCOCCC1(CNC(=O)c2cc(C)n[nH]2)CCC1,-1
7,CCN1C(=O)C(=O)N(CN2CCc3ccccc3C2)C1=O,-4
8,Cc1cc(C(=O)N[C@@H](C)CO)c(C)n1-c1nccs1,-19
9,Cc1cc(C)nc([C@@H](C#N)C(=O)c2ccnc(OCC(F)F)c2)n1,-7
10,Cc1cc(N(CCO)C2CC2)nc(C2CC2)n1,-8
11,CCC(=O)N(CCN(C)C)Cc1c(-c2ccccc2)noc1N1CCCCC1,10
12,O=C(O)C1CC=CCC1C(=O)N1CCCCCC1 (configuration not stated),2
13,Cc1ccc(Cl)c2ccc(NC(=O)CCNC(N)=O)nc12,0
14,Fc1ccccc1N1CCN(C2CCN(Cc3c[nH]c4ccccc34)CC2)CC1,4
15,CCC(C)(CC)[C@@](O)(C#CC[N+]1(Cc2ccccc2)CCCCC1)c1ccccc1,7
16,COc1ccccc1[C@H]1CC(O)=Nc2c1ncn2-c1cc(F)cc(F)c1,-4
17,CC(C)CC[C@@H](CCNC1CCN(C)CC1)c1ccc(Cl)cc1,80
18,CCOc1ccc(-n2c(CN3CCN(C(=O)c4ccco4)CC3)nc3ccccc3c2=O)cc1,3
19,Cc1nc2cc(NC(=O)[C@@]3(C)CCCN(C(=O)c4ccccc4)C3)ccc2o1,57
20,CC(=O)N(c1ccccc1)[C@H]1C[C@@H](C)N(C(=O)C(F)(F)F)c2ccccc21,9
21,Cc1ccc(-c2ccnc3c(C(=O)NC4CC4)cnn23)cc1C,-2
22,COc1cc(NC(=O)c2ccccc2Cl)cc(S(=O)(=O)c2ccc(Cl)cc2)c1,-15
23,CN(C)c1nc(N)cc(-c2cccc3cccnc23)n1,44
24,Cc1cc(CN(C)c2cc(C3CC3)nc(N(C)Cc3cc(C)on3)n2)no1,-13
25,Cc1cc(CS(=O)(=O)NCCOc2ccc(Cl)cc2)on1,2
26,O=C(c1cc2ncccn2n1)N1CCc2ccccc2C1,-3

row,SMILES,% Inhibition [%]
1,Cc1ccc(NC(=O)c2cn(CC3(O)CCN(Cc4ccccc4)CC3)nn2)c(C)c1,1
2,CC(C)CCn1nnnc1[C@]1(N(C)C)CCCN(C(=O)c2cccn2C)C1,88
3,CC(C)(C)CCN1CCN(S(=O)(=O)C[C@H]2CCCS(=O)(=O)C2)CC1,-3
4,CC(C)(C)c1ccc(C(=O)N[C@H]2CCCC[C@@H]2NC(=O)c2ccc(C(C)(C)C)cc2)cc1,-5
5,Clc1ccc(Cn2cc(CNCCCn3ccnc3)c3ccccc32)c(Cl)c1,98
6,C[C@](O)(CCc1ccccc1)C(=O)NCCc1ncc[nH]1,3
7,Cc1ccc(Cc2nn3c(C4CCN(S(C)(=O)=O)CC4)nnc3s2)cc1C,-8
8,CC(C)(C)C(=O)Nc1cc(Br)c(O)c(Br)c1,3
9,O=C(C[C@H]1CCC(=O)N(CC2CC2)CC1)Nc1ccccc1F,4
10,CC[C@@H](c1ccncc1)N(C)Cc1cc(-c2ccc(Cl)cc2)no1,-6
11,CC(C)c1cccc(CN2C(=O)N[C@]3(CC(C)(C)OC3(C)C)C2=O)n1,-6
12,O=C(Nc1ncc(CCO)s1)[C@@H]1CCCN1C(=O)Cc1cccs1,0
13,CC1(C)Oc2ccc(NC(=O)c3ccco3)cc2NC1=O,-2
14,CN1CC[C@H](CN(C)Cc2ccc3cc(O)ccc3c2)C1,9
15,CC1=N[C@H](N2CCN(c3ccccc3)CC2)NC(O)=C1,-12
16,CN(c1nc2c(cnn2C)c(=O)[nH]1)C1CCCC1c1ccc(C(F)(F)F)cc1 (configuration not stated),6
17,Cc1cc(NC(=O)c2cccc(S(=O)(=O)NC3CC3)c2)no1,-8
18,CN(Cc1nnc[nH]1)C(=O)C1(C)CCC1,-11
19,Cc1ccc(-c2nc(CNC(=O)C[C@H]3CNCCO3)[nH]c2-c2ccccn2)cc1,22
20,CCN1CCN(C2CCN(c3ncc(F)c(OC)n3)CC2)CC1,48
21,O=C(Nc1cccc2cccnc12)c1ccccn1,80
22,COC(c1ccc(-c2ccc(OC3CC3)cc2)cc1)C(C)N (configuration not stated),-3
23,O[C@@]1(CN2CCC(COc3ccc4c(c3)CCC4)CC2)CCCNC1,52
24,O=C(Nc1ccc2c(c1)c1cc(Br)ccc1n2Cc1ccccc1)c1ccccc1,4
